“And” between values parts separate entries of the source, which are not always exact repeats. Identical values can stand only once. The source made the active and inactive calls. How the source made its calls: active means hit-call score of the fitted dose curve at least 0.9, where 1 is the maximum; inconclusive means response in the unintended direction; inactive means score below 0.9.

This assay can be described thus: LTEA_HepaRG_LDH_cytotoxicity: Cytotoxicity Assessment in the Life Technologies and Expression Analysis (LTEA) Assay (AID 2283563). How it is done: LTEA_HepaRG is a cell based, multiplexed-readout assay that uses HepaRG, a human liver cell line, with measurements taken at 48 hours after chemical dosing on a 96-well plate.LTEA_HepaRG_LDH_cytotoxicity is one of 102 assay component(s) measured in the LTEA HepaRG cell culture assay. It is a marker of cell viability / cytotoxicity.Data from the assay component LTEA_HepaRG_LDH_cytotoxicity was analyzed into 1 endpoint. This assay endpoint, LTEA_HepaRG_LDH_cytotoxicity, was analyzed in the positive fitting direction relative to DMSO as the negative control and baseline of activity. Using a type of inducible reporter, measures of mRNA induction for loss-of-signal activity can be used to understand cell death. To generalize the intended target to other relatable targets, this assay endpoint is annotated to the cell cycle intended target family, where the subfamily is proliferation.
A total of 1060 chemcials from the ToxCast library were tested in eight-point concentration-response experiments. Cell culture and cytotoxicity assays were conducted at Thermo Fisher Scientific's Custom Services facility (Madison, WI). A single lot of human HepaRG cells (Thermo Fisher Scientific, Frederick, MD) was used for the cell culture experiments. 96-well format collagen type I coated plates of human HepaRG cells were prepared using established methods. Briefly, cryopreserved HepaRG cells were thawed, plated at a density of approximately 100,000 cells/well in HepaRG Thaw, Plate, and General Purpose media (HPRG770, Thermo Fisher Scientific), and incubated for 48 hours. 0.5% DMSO was selected as vehicle control to balance the requisite need of DMSO in HepaRG cultures to maintain differentiation (for example, baseline metabolism, proportions of hepatocytes vs. cholangiocytes), while enabling further hepatic receptor pathway activation (for example, PXR and CAR) in response to chemical exposure. 48 hours after plating, the culture medium was replaced with HepaRG Serum-Free Incudtion Media. Cells were exposed to each test chemical in duplicate and maintained in CO2 incubators for another 48 hours. Chemical plates were thawed to room temperature and 200x concentrations of treatment groups were prepared. 8-point conentration-reponse curves were made with the highest exposure at 100 uM, followed by half-log dilutions, all in 0.5% DMSO. Each test plate contained variouse controls, induction positive controls (1mM phenobarbital), cytotoxicity positive controls ([…] aflatoxin B1), vehicle controls (0.5% DMSO), and total lysis controls (0.5% DMSO). Cell morphology images were taken using an Essen IncuCyte FLR automated microscope, with six 96-well plates imaged in about 24 minutes. Images were captured and exported and JPEG files. Spent culture media was transfered to black-well plates for the LDH assay, and remaining media was sorted at -80 C for later use. Cells were treated with RLT buffer and frozen until shipped for gene expression analysis. Total RNA was isolated from the cell suspension in 75 uL of Buffer RLT (Qiagen, Germantown, MD 20874) by Quintiles/Expression Analysis (Durham, NC) using a custom isolation procedure. Total RNA from each plate well was transferred to a preamplification plate. Fluidigm's 96.96 Dynamic ArrayTM (Fluidigm, Amsterdam, the Netherlands) technology was used for gene expression analyses by quantitative reverse transcription polymerase chain reaction (qRT-PCR, performed by Quintiles/Expression Analysis, Durham, NC)89. Standard TaqManTM Assays (Applied Biosystems/ThermoFisher Scientific, Foster City, CA) were used to assess the expression of 93 genes selected based on their selectivity and sensitivity to important hepatic receptors known to be modulated by environmental chemicals; importance in human hepatocyte functionality; and hepatotoxicity. […]
Turning to `COC(=O)c1ccccc1C(=O)O`, the compound was classed as inactive.

As to `CCCN(CCC)c1c([N+](=O)[O-])cc(C(F)(F)F)c(N)c1[N+](=O)[O-]`, the call was inactive.

Regarding `COc1c(Cl)ccc(Cl)c1C(=O)O`, the outcome was inactive.

In the case of `S=C(S)NCCNC(=S)S.[Mn+2].[S-]C([S-])=NCCN=C([S-])[S-].[Zn+2]`, the AC50 was 1.58 µM (active) and 1.57 µM (active) and 1.84 µM (active).

On to `CCCN(CCC)C(=O)SCC`, for which the result was inactive.

As to `N#CSCSc1nc2ccccc2s1`, the AC50 was 75 µM (active).

`CCCOC(=O)c1ccc(C(=O)OCCC)nc1`: the compound was classed as inactive.

With `CCCCC(CC)CN1C(=O)C2C3C=CC(C3)C2C1=O` (stereo not given), the outcome was inactive.

Turning to `c1ccc2[nH]c(-c3cscn3)nc2c1`, the compound was classed as inactive.

Take `CCNc1nc(N)nc(Cl)n1`: the compound was classed as inactive.

Consider `CCCCCCC(C)OC(=O)COc1nc(F)c(Cl)c(N)c1Cl` (stereo not given), for which the call was inactive.

As to `CSC(=O)c1cccc2nnsc12`, the compound was called inactive.

For `OB(O)O`, the compound was classed as inactive.

On to `CCOC(=O)COc1cc(-n2ncc(C(F)(F)F)c(C)c2=O)c(F)cc1Cl`, for which the compound was classed as inactive.

For `CCOC(=O)C(C)Oc1ccc(Oc2nc3ccc(Cl)cc3o2)cc1` (stereo not given), the compound was called inactive.

With `O=C(Nc1ccc([N+](=O)[O-])cc1Cl)c1cc(Cl)ccc1O`, the AC50 is 4.38 µM (active).

For `CC(C)CCCCCCc1ccc(O)cc1`, the outcome was inactive.

On to `COCCO`, for which the compound was called inactive.

`N[C@@H](Cc1cc(I)c(Oc2ccc(O)c(I)c2)c(I)c1)C(=O)O`: the result was inactive.

Consider `CCCOC(=O)NCCCN(C)C`, for which the compound was called inactive.

For `O=C(c1ccccc1)C1CCCCC1`, the compound was classed as inactive.

As to `C#C[C@]1(O)CC[C@H]2[C@@H]3CCC4=CC(=O)CC[C@@H]4[C@H]3CC[C@@]21CC`, the call was inactive.

Take `CCOC(=O)c1ccc(O)cc1`: the call was inactive.

On to `CCOC(=O)C(C)Oc1ccc(Oc2cnc3cc(Cl)ccc3n2)cc1` (stereo not given), for which the compound was called inactive.

With `CCCCCOC(=O)COc1cc(N2C(=O)C3=C(CCCC3)C2=O)c(F)cc1Cl`, the result was inactive.

As to `S=C([S-])NCCNC(=S)[S-].[Mn+2]`, the half-maximal activity concentration (AC50) is 3.77 µM (active).

Regarding `Cc1nn(C)c(Oc2ccccc2)c1C=NOCc1ccc(C(=O)OC(C)(C)C)cc1`, the half-maximal activity concentration (AC50) was 8.6 µM (active).

Turning to `CCCCOC(=O)C(C)Oc1ccc(Oc2ccc(C(F)(F)F)cn2)cc1` (stereo not given), the compound was called inactive.

For `Oc1ccc(C(c2ccc(O)cc2)C(Cl)(Cl)Cl)cc1`, the AC50 is 76.4 µM (active).

For `c1ccc(Nc2ccccc2)cc1`, the call was inactive.

As for `COC(=O)c1ccc(I)cc1S(=O)(=O)NC(=O)Nc1nc(C)nc(OC)n1`, the outcome was inactive.

Regarding `CCN(CC)C(=O)c1cccc(C)c1`, the call was inactive.

Regarding `CCCCOC(=O)[C@@H](C)Oc1ccc(Oc2ccc(C(F)(F)F)cn2)cc1`, the result was inactive.

For `O=C(c1ccc(O)cc1O)c1ccc(O)cc1O`, the outcome was inactive.

With `C#CCOC(=O)[C@@H](C)Oc1ccc(Oc2ncc(Cl)cc2F)cc1`, the call was inactive.

For `CCN(Cc1c(F)cccc1Cl)c1c([N+](=O)[O-])cc(C(F)(F)F)cc1[N+](=O)[O-]`, the call was inactive.

Consider `CC(C)(C)[C@@H](O)[C@@H](Cc1ccc(Cl)cc1)n1cncn1`, for which the compound was classed as inactive.

On to `CCOC(=O)NCCOc1ccc(Oc2ccccc2)cc1`, for which the AC50 is 82.2 µM (active).

`CC(=O)[C@H]1CC[C@H]2[C@@H]3CCC4=CC(=O)CC[C@]4(C)[C@H]3CC[C@]12C`: the half-maximal activity concentration (AC50) was 35.8 µM (active).

Turning to `CCC(C)OC(=O)N1CCCCC1CCO` (stereo not given), the compound was called inactive.

(Values after PubChem BioAssay (EPA / NIEHS).)
